Legend:
Assay in all cases: DAPPL (digital affinity profiling via proximity ligation, sequencing); 10 mM Tris-HCl pH 7.5, 50 mM NaCl, 1 mM DTT, 4% glycerol, room temperature, 30 min; GST-TFs on glutathione beads, 16-mer random dsDNA library, 0.1% formaldehyde crosslink after washing; high values mean tight binding
Conditions in all cases: protein: recombinant; tags: N-terminal GST; dsDNA, one strand shown
ERF = target: T1, ERF (Homo sapiens, UniProt P50548 1-548)
T1 sequence: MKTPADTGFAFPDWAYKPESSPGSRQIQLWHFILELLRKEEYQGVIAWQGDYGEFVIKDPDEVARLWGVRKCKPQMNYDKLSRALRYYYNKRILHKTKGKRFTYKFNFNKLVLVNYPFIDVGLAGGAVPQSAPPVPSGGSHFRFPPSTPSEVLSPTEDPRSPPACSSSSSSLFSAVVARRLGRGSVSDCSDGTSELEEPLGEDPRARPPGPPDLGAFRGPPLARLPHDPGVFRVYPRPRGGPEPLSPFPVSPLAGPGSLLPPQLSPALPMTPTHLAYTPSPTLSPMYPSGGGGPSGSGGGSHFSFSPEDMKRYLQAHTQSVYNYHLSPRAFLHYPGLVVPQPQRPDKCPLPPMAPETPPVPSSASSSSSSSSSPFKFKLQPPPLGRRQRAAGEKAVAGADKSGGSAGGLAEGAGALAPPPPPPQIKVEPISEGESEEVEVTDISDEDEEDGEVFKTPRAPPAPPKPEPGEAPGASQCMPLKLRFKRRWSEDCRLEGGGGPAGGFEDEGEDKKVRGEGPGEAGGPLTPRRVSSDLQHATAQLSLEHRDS
Outline: (§1)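 Pools were built from human transcription factors expressed in yeast as GST fusions, captured on glutathione beads and DNA-barcoded, along with a tag-only sample. Incubation with 200 nmole of a 16-mer random double-stranded DNA library lasted 30 min at room temperature in Tris/NaCl/DTT/glycerol buffer, and was followed by washing, 0.1% formaldehyde crosslinking, proximity ligation, PCR amplification and Illumina NextSeq500 sequencing. Binding signal is the quotient of each hexamer's read frequency for a factor and its frequency for the tag-only sample.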

ETV3L = target: T2, ETV3L (Homo sapiens, UniProt Q6ZN32 1-361)
T2 sequence: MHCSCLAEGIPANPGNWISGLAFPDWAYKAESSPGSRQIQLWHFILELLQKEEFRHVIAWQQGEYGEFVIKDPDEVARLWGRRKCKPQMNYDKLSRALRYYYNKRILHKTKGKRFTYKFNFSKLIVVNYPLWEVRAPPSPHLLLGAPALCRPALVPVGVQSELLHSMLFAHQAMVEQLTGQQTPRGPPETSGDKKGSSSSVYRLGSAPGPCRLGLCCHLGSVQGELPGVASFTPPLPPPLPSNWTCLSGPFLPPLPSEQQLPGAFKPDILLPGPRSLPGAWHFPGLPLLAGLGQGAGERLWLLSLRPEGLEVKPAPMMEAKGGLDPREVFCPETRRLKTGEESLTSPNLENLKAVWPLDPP
Outline: as §1

ETS2 = target: T3, ETS2 (Homo sapiens, UniProt P15036 1-469)
T3 sequence: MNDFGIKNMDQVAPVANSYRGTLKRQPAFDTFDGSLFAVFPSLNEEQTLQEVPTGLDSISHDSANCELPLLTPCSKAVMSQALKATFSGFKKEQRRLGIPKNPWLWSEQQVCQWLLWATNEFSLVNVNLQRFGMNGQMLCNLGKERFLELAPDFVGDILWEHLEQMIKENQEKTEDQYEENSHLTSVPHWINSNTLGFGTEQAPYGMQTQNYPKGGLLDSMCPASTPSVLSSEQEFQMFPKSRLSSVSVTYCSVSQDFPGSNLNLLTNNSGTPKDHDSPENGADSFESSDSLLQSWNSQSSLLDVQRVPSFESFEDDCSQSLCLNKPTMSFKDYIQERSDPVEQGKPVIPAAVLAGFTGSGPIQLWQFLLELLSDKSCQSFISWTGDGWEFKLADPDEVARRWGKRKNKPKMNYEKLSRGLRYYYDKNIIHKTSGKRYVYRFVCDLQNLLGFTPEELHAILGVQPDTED
Outline: as §1

SPDEF = target: T4, SPDEF (Homo sapiens, UniProt O95238 1-335)
T4 sequence: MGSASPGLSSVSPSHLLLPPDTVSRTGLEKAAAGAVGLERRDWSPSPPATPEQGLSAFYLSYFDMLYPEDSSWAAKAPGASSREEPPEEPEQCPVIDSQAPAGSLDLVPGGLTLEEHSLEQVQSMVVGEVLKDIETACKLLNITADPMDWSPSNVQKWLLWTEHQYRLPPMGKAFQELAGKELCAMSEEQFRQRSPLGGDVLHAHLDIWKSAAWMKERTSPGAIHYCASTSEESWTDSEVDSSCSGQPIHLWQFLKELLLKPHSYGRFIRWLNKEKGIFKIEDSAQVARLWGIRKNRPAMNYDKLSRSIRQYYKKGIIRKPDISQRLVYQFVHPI
Outline: as §1

ETV7 = target: T5, ETV7 (Homo sapiens, UniProt Q9Y603 1-341)
T5 sequence: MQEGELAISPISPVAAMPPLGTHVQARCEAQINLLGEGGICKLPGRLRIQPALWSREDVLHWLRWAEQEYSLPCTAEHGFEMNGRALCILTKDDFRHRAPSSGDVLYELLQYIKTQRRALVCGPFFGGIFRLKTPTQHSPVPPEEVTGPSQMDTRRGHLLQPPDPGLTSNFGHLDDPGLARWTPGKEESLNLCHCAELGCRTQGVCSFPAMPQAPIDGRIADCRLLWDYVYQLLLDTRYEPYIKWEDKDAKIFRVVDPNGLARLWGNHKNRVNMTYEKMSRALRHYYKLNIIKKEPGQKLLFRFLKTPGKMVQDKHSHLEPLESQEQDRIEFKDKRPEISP
Outline: as §1

ELF5 = target: T6, ELF5 (Homo sapiens, UniProt Q9UKW6-2 1-255)
T6 sequence: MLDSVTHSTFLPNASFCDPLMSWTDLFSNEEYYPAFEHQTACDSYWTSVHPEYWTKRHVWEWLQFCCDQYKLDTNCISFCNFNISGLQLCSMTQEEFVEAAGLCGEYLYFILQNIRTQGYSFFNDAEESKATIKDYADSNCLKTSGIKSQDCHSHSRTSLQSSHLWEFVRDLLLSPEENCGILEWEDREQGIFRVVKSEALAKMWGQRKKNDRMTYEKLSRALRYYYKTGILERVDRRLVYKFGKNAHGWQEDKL
Outline: as §1

ETV3 = target: T7, ETV3 (Homo sapiens, UniProt P41162-2 1-143)
T7 sequence: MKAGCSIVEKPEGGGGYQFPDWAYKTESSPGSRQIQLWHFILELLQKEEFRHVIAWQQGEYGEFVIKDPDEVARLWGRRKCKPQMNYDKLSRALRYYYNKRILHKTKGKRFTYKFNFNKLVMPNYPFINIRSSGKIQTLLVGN
Outline: as §1

ETV6 = ETV6 (Homo sapiens, UniProt P41212 1-452)
ETV6, sequence (P41212 whole entry): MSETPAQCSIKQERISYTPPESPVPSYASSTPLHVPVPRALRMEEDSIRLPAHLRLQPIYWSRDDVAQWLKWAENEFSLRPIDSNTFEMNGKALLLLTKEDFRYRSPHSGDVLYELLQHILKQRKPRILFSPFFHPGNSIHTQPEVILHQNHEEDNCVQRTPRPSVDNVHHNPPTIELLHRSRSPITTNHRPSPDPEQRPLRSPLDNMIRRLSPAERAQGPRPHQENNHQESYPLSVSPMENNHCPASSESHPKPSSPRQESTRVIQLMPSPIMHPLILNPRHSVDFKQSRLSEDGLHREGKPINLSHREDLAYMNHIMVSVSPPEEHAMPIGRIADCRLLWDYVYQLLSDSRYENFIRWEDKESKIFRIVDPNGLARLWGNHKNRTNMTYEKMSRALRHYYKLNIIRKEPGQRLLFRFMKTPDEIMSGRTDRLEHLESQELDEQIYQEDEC
Outline: as §1

Sequence	binding signal (ERF)	binding signal (ETV3L)	binding signal (ETS2)	binding signal (SPDEF)	binding signal (ETV7)	binding signal (ELF5)	binding signal (ETV3)	binding signal (ETV6)
CTGAAT	1.47 fold enrichment (6-mer frequency, TF over GST control)	1.32 fold enrichment (6-mer frequency, TF over GST control)	1.32 fold enrichment (6-mer frequency, TF over GST control)	1.53 fold enrichment (6-mer frequency, TF over GST control)	1.17 fold enrichment (6-mer frequency, TF over GST control)	1.18 fold enrichment (6-mer frequency, TF over GST control)	1.29 fold enrichment (6-mer frequency, TF over GST control)	1.22 fold enrichment (6-mer frequency, TF over GST control)
TCCATA	1.37 fold enrichment (6-mer frequency, TF over GST control)	1.27 fold enrichment (6-mer frequency, TF over GST control)	1.25 fold enrichment (6-mer frequency, TF over GST control)	1.27 fold enrichment (6-mer frequency, TF over GST control)	1.14 fold enrichment (6-mer frequency, TF over GST control)	1.22 fold enrichment (6-mer frequency, TF over GST control)	1.22 fold enrichment (6-mer frequency, TF over GST control)	1.27 fold enrichment (6-mer frequency, TF over GST control)
ATGAAT	1.16 fold enrichment (6-mer frequency, TF over GST control)	1.14 fold enrichment (6-mer frequency, TF over GST control)	1.17 fold enrichment (6-mer frequency, TF over GST control)	1.06 fold enrichment (6-mer frequency, TF over GST control)	1.19 fold enrichment (6-mer frequency, TF over GST control)	1.09 fold enrichment (6-mer frequency, TF over GST control)	1.2 fold enrichment (6-mer frequency, TF over GST control)	1.15 fold enrichment (6-mer frequency, TF over GST control)
TTTGCG	1.36 fold enrichment (6-mer frequency, TF over GST control)	1.16 fold enrichment (6-mer frequency, TF over GST control)	1.21 fold enrichment (6-mer frequency, TF over GST control)	1.2 fold enrichment (6-mer frequency, TF over GST control)	1.11 fold enrichment (6-mer frequency, TF over GST control)	1.16 fold enrichment (6-mer frequency, TF over GST control)	1.17 fold enrichment (6-mer frequency, TF over GST control)	1.29 fold enrichment (6-mer frequency, TF over GST control)
ATTATG	1.11 fold enrichment (6-mer frequency, TF over GST control)	1.27 fold enrichment (6-mer frequency, TF over GST control)	1.14 fold enrichment (6-mer frequency, TF over GST control)	1.19 fold enrichment (6-mer frequency, TF over GST control)	1.32 fold enrichment (6-mer frequency, TF over GST control)	1.14 fold enrichment (6-mer frequency, TF over GST control)	1.2 fold enrichment (6-mer frequency, TF over GST control)	1.33 fold enrichment (6-mer frequency, TF over GST control)
TCAAAC	1.18 fold enrichment (6-mer frequency, TF over GST control)	1.09 fold enrichment (6-mer frequency, TF over GST control)	1.19 fold enrichment (6-mer frequency, TF over GST control)	1.15 fold enrichment (6-mer frequency, TF over GST control)	1.11 fold enrichment (6-mer frequency, TF over GST control)	1.12 fold enrichment (6-mer frequency, TF over GST control)	1.21 fold enrichment (6-mer frequency, TF over GST control)	1.19 fold enrichment (6-mer frequency, TF over GST control)
AAATTT	1.43 fold enrichment (6-mer frequency, TF over GST control)	1.4 fold enrichment (6-mer frequency, TF over GST control)	1.35 fold enrichment (6-mer frequency, TF over GST control)	1.15 fold enrichment (6-mer frequency, TF over GST control)	1.36 fold enrichment (6-mer frequency, TF over GST control)	1.43 fold enrichment (6-mer frequency, TF over GST control)	1.27 fold enrichment (6-mer frequency, TF over GST control)	1.37 fold enrichment (6-mer frequency, TF over GST control)
CGTTTT	1.15 fold enrichment (6-mer frequency, TF over GST control)	1.29 fold enrichment (6-mer frequency, TF over GST control)	1.16 fold enrichment (6-mer frequency, TF over GST control)	1.14 fold enrichment (6-mer frequency, TF over GST control)	1.25 fold enrichment (6-mer frequency, TF over GST control)	1.14 fold enrichment (6-mer frequency, TF over GST control)	1.21 fold enrichment (6-mer frequency, TF over GST control)	1.24 fold enrichment (6-mer frequency, TF over GST control)

From paper PMC7862700, “An all-to-all approach to the identification of sequence-specific readers for epigenetic DNA modifications on cytosine”
